In the supplement of paper PMC6555819:

Key:
Test in all cases: PBM binding z-score (relative to random genomic background probes); higher = stronger binding; sequences stand for … in GC…GCGATTGACAGCGTAGAATGAAGG
[1] = system: PPARg:RXRa DBDmut IVT, anti-RXR (DBD mutation: RXRa K156A/R161A, NR concentration 270 nM, RXRa partner concentration 90 nM)
Procedure, shortened: (§1)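 Custom Agilent 4×180K protein-binding microarrays carried double-stranded probes. Their 34-nt variable regions held direct-repeat seeds, single-nucleotide variants, half-site ablations and random human genomic background sequences. Arrays were incubated 1 h with ligand-free nuclear receptor dimers in PBS pH 7.4, 2% milk, 0.02% Triton X-100, 1 mM DTT, 0.2 mg/mL BSA and 0.4 mg/ml salmon testes DNA. Antibodies against each partner (one per run) detected binding, and scanned fluorescence was regression-normalized. Binding z-scores use random background probes as reference.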

[2] = system: PPARg:RXRa IVT, anti-PPARg (NR concentration 270 nM, RXRa partner concentration 90 nM)
Procedure, shortened: as §1

[3] = system: PPARg DBDmut:RXRa IVT, anti-PPARg (DBD mutation: PPARg1 K132A/R137A, NR concentration 270 nM, RXRa partner concentration 90 nM)
Procedure, shortened: as §1

[4] = system: PPARg DBDmut IVT, anti-PPARg (DBD mutation: PPARg1 K132A/R137A, NR concentration 270 nM)
Procedure, shortened: as §1

[5] = system: PPARg homodimer (NR concentration 180 nM)
Procedure, shortened: as §1

[6] = system: PXR:RXRa (NR concentration 270 nM, RXRa partner concentration 90 nM)
Procedure, shortened: as §1

[7] = system: PXR homodimer (NR concentration 270 nM)
Procedure, shortened: as §1

[8] = system: RARa:RXR (NR concentration 270 nM, RXRa partner concentration 90 nM)
Procedure, shortened: as §1

[9] = system: RARa homodimer (NR concentration 270 nM)
Procedure, shortened: as §1

[10] = system: RARb:RXRa (NR concentration 270 nM, RXRa partner concentration 90 nM)
Procedure, shortened: as §1

Sequence | PBM binding z-score [1] | PBM binding z-score [2] | PBM binding z-score [3] | PBM binding z-score [4] | PBM binding z-score [5] | PBM binding z-score [6] | PBM binding z-score [7] | PBM binding z-score [8] | PBM binding z-score [9] | PBM binding z-score [10]
TCTTGTAGATCAAAGGTTAACAAAGCCGAAGCCT | 2.15 | 4.38 | 1.04 | 0.514 | 1.03 | 2.26 | 0.125 | 3.03 | 1.01 | 2.09
ATATGTAGGCTAGCTGGGGTCATTCAGACTAGGC | 4.55 | 3.66 | 1.11 | 0.266 | 1.81 | 5.32 | 2.19 | 5.28 | 0.344 | 2.28
ACTAGCAGGCCAAGGGTCACTCACGATTAGTCCG | 1.04 | 3.8 | 0.074 | -0.149 | 1.92 | 3.09 | -0.277 | 3.55 | 0.389 | 3.45
CAGCCTAGGTCAGGGCCTGTATAGGAGGAACGTT | 1.45 | 1.31 | -0.895 | -1.4 | 0.134 | 0.236 | -0.76 | 0.971 | -1.2 | 3.33
CAAACTAGGTCACAGATGTCAAAGTCCGTGCGTA | 8.74 | 8.85 | 3.45 | 2.75 | 2.09 | 2.47 | 0.19 | 3.24 | 1.17 | 4.17
ACTTACGCGTCAACGAGGTTATAGCACGCGTATA | -0.0489 | 0.00944 | 0.527 | -0.0395 | 0.374 | 1.04 | -0.0402 | 1.15 | 0.181 | 0.516
TCTTGTAGATCAAGCAGGATAAGAAAGCCTGAGT | 1.53 | 0.265 | 0.695 | 0.533 | 0.027 | -0.0334 | 0.538 | 0.108 | 0.37 | -0.349
AGTATGAGGTTATACGTAGATCAGGGAAGAAAGT | 1.1 | 0.98 | 0.752 | 0.274 | 0.842 | 1.25 | 0.582 | 1.66 | 0.209 | 1.58
ATCGAAAGGTCGAGGTGAGTCTAGAGAAAGGGAA | 0.536 | 2.56 | 0.697 | 0.961 | 1.92 | 3.05 | 0.144 | 3.67 | 0.714 | 4.31
CGTCAAAGTTTAACTAAGGTAACGTAAAGCACGC | 0.271 | 1.32 | 0.6 | 1.17 | 0.901 | 1.45 | 0.928 | 1.55 | 0.858 | 2.44
ATCTGTAGGTAACAAGTTCAGTGAAAGAGAGGAC | 2.85 | 2.64 | 1.31 | 0.975 | 1.16 | 1.58 | 0.906 | 1.16 | 0.818 | 1.63
ATCTCTTGGTAAAGATAGTTCAGTGAATGCAAAT | -0.0767 | 0.448 | 0.845 | 1.88 | 0.879 | 0.78 | 0.85 | 0.962 | 0.477 | 0.724
ATTTCTAGGTAACCAAGTTCAGTGAATGCCGAAC | 5.61 | 4.97 | 2.81 | 3.03 | 1.16 | 2.1 | 1.89 | 0.832 | 1.02 | 1.49
ATCGAAAGGTCGAAGGTAAGTATACCCACCCGAA | -0.0708 | 1.49 | 0.751 | 0.919 | 0.93 | 2.6 | 0.149 | 3.27 | 0.263 | 3.59
ACTAGCAGGCCAAGTTTGGGTCACCCAAACAAAG | 0.771 | 1.58 | -0.22 | -0.356 | 0.716 | 1.08 | -0.637 | 1.89 | -1.22 | 2.06
TCTTGTAGATCAATGGTTAAGAAAGCCGAAGCCT | 1.89 | 0.567 | 0.47 | 0.225 | -0.106 | 0.039 | -0.283 | 0.142 | 0.324 | -0.236
CCTACTGGGCCAAACGTCATTGATTCCAATGCTC | 6.22 | 3.97 | -0.542 | -0.413 | 0.259 | -0.508 | -0.633 | 0.0892 | -0.153 | 0.179
CCTACTGGGCCAAGAAAGGTCATTGATTCAGTGA | 3.49 | 3.92 | -0.232 | 0.143 | 2.98 | 5.1 | 1.18 | 5.31 | 1.75 | 3.89
AGAATGAGGATATTAAGATCAGGGAATTGCGGTC | -0.168 | 0.03 | 0.947 | 0.486 | -0.141 | -0.209 | 0.0307 | -0.171 | 0.578 | -0.259

Sequence | PBM binding z-score [1] | PBM binding z-score [2] | PBM binding z-score [3] | PBM binding z-score [4] | PBM binding z-score [5] | PBM binding z-score [6] | PBM binding z-score [7] | PBM binding z-score [8] | PBM binding z-score [9] | PBM binding z-score [10]
CATACAGGGTCAGCTAGGCCAGAGCAGGGACGGC | 0.983 | 2.45 | 0.782 | 0.361 | 1.29 | 2.04 | 0.078 | 2.84 | 0.253 | 4.15
TCTTGTAGATCAACAAGAGGTTAAGAAAGATCGA | 1.35 | 0.865 | 0.785 | 0.787 | -0.0436 | 1.27 | 0.0734 | 1.63 | -0.225 | 0.99
CCTCGGAGGACAGAAGGTCAGAGCAGTCCGCTTT | 0.416 | 0.276 | -1.6 | -1.82 | 1.18 | 2.83 | -0.373 | 2.41 | 0.42 | 3.25
CAGCCTAAGTCAGGGCCAGTATAGGAGGAACGTT | -0.358 | -0.577 | -1.05 | -1.43 | -0.193 | -0.653 | -0.125 | -0.178 | -0.484 | -0.134
TCTATTAGTTGAAGGGCAAACGACGAGTCCGTTT | 2.81 | 0.694 | 0.606 | 0.592 | 1.18 | 1.25 | 1.12 | 1.22 | 1.02 | 1.72
TGTCAAAGTTAAAAGGTAACGTAAGTATCCACAC | -0.253 | 2.08 | 1.24 | 0.84 | 0.261 | 0.715 | 0.361 | 1.23 | 0.69 | 1.33
TCTCAAAGTTCAAAGGTAACGTAAGTATCCACAC | 2.92 | 1.65 | 0.898 | 1.45 | 3.16 | 5.66 | 4.17 | 6.13 | 2.08 | 5.15
CCTCAGAGGACAGAAGGTCAGAGCTGTCCGCTTT | 0.0276 | 0.424 | -0.801 | -2.11 | 1.69 | 1.66 | -0.179 | 2.01 | 0.177 | 3.41
AGTCAAAGTTCATCTAGGAAACGTAAGATATGCT | 0.0279 | 2.61 | 1.09 | 0.7 | 2.32 | 4.53 | 3.68 | 3.18 | 1.09 | 5.02
TCTATTAGTGGATTAGGGCAACCGAAACAGCGGA | 2.45 | 2.24 | 0.96 | 1.11 | 1.27 | 0.235 | 0.482 | 0.458 | 1.39 | 0.682
AGTCAAAGTGCACTAGGTAACGTAAGATTCAGCT | 1.83 | 3.56 | 0.58 | -0.0287 | 0.167 | 0.215 | 0.189 | 0.315 | -0.372 | 1.53
ACAGACAGGTGAGTGAAGGTAAATCAGCTGGACG | 0.437 | 0.547 | -0.117 | 0.0853 | 0.0194 | -0.359 | -0.168 | 0.0806 | -0.397 | 0.388
TCTATTAGTTGTAGGGCAACCGACGAGTCCGTTT | 3.04 | 2.66 | 0.777 | 1.16 | 0.517 | 0.457 | 0.613 | 0.212 | 0.401 | 0.601
CCTGACGGGTCACGAGGTTATAGCACGACGAGCG | 2.13 | 3.75 | 0.388 | 0.539 | 3.04 | 4.13 | 0.0429 | 5.48 | 1.05 | 4.32
GCATATAGGTAGTACAAGGTGAAAGTCCGATTGT | 0.709 | 1.04 | 0.664 | 0.977 | -0.146 | 0.403 | 0.176 | 0.66 | 0.249 | 0.368
GCTATTTGGTCAGTAAAAGGTCACACACCGGTCG | 1.19 | 3.03 | 0.901 | 1.1 | 3.8 | 5.12 | 1.46 | 5.67 | 2.38 | 4.45
ACTATTAGTTGAGACGAGGGAAACCGATAGGTTG | 0.0625 | -0.339 | 0.706 | 0.394 | 0.465 | -0.464 | -0.0777 | 0.0368 | 0.655 | -0.193
CGTCAAAGTTCAAGGTAACCTAACAGAAAGCAGC | 0.978 | 2.67 | 0.466 | 0.361 | 2.09 | 4.03 | 2.12 | 3.26 | 1.18 | 5.37
CATACAGGGTCAACTAGGCCAGAGTAGGGACGGC | 2.92 | 4.23 | 1.17 | 0.243 | 2.2 | 3.61 | 0.451 | 4.7 | 0.953 | 4.66
